The results in this text go back to PubChem BioAssay (Tox21).

For assay [1], the target named is Thyrotropin receptor (Homo sapiens) (UniProt P16473). As to the kind of experiment: qHTS assay to identify small molecule antagonists of the thyroid stimulating hormone receptor (TSHR) signaling pathway (AID 1259385; calls by dose curve; also: nearly all actives have a fitted effect of over 20% in size; also: potency is read from the fitted curve at half-maximal effect). The gist of the method:
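Antagonist mode: compound-treated TSHR-expressing HEK293 cells were stimulated with 1.5 ng/mL TSH (final) in presence of Ro20-1724 for 30 min at RT. HTRF cAMP detection after 1 h; each compound tested at 15 concentrations, triplicate.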
On the technique in general: qHTS replaces the single test concentration by a dilution series.

Assay [2] in a line: qHTS assay to identify small molecule agonists of the estrogen receptor alpha (ER-alpha) signaling pathway in the presence of an antagonist - cell viability counter screen (AID 1259386).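 Also: series mostly up to about 92 µM; cells exposed to compounds for 22 h at 37 °C before the viability read; nearly all actives have a fitted effect of over 30% in size.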 The gist of the method:
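Viability counter screen using VM7Luc4E2 (full-length ER-alpha, four ERE-luciferase). The cells were treated with compounds alongside ICI-182,780 10.0nM for 22hr, and live-cell protease fluorescence was quantified with CellTiter-Fluor.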

Assay [3] deals with Progesterone receptor (Homo sapiens) (UniProt P06401). Put plainly: qHTS assay to identify small molecule antagonists of the progesterone receptor (PR) signaling pathway (AID 1346795; active = well fitted inhibition curve with a large enough effect in the signal ratio in the repeat runs, not every such curve was filed as active; the % refers to the signal ratio; also: potency is read from the fitted curve at half-maximal effect). The method, boiled down: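 HEK293T PR-UAS-bla reporter cells in charcoal-stripped serum (2%) received compound after a 6 hr settling period, followed by R5020 agonist at 1 nM final; 16 hr incubation preceded the FRET substrate step and fluorescence measurement.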

Assay [4] can be described thus: qHTS assay to identify small molecule antagonists of the progesterone receptor (PR) signaling pathway - cell viability counter screen (AID 1346798). Also: nearly all actives have a fitted effect of over 50% in size. Also: potency is read from the fitted curve at half-maximal effect. As to activity change, negative = cytotoxicity: series mostly up to about 92 µM. The method, boiled down: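 Same-well multiplex: after 16 hr at 37C with compound and R5020 stimulation, HEK293T cells carrying a UAS-bla reporter received LiveBLAzer substrate (2 hr RT), then CellTiter-Glo (30 min RT) for luminescent viability.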

The nature of assay [5]: qHTS assay to identify small molecule agonists of the progesterone receptor (PR) signaling pathway - cell viability counter screen (AID 1346799; calls by dose curve; also: nearly all actives have a fitted effect of over 45% in size; also: potency is read from the fitted curve at half-maximal effect). The gist of the method: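 Counter screen for cytotoxicity: compound-treated PR-UAS-bla HEK293T cells (16 hr, 37C, 5% CO2) were assayed with CellTiter-Glo, luminescence measured after 30 min at room temperature.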
Assay [6] is described as follows: qHTS assay to identify small molecule antagonists of the TGF-beta/Smad signaling pathway - cell viability counter screen (AID 1346824). Also: nearly all actives have a fitted effect of over 50% in size. The method, boiled down: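 Cytotoxicity counter-screen run in the same wells as the beta-lactamase Smad reporter read: CellTiter-Glo luminescence after 30 min at room temperature. HEK 293T SBE-bla cells had 5 hr compound exposure at 37 C with TGF-beta1 (0.25 ng/mL stock).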

Assay [7] in a line: qHTS assay to identify small molecule agonists of the TGF-beta/Smad signaling pathway - cell viability counter screen (AID 1346829). Also: top concentration of the series differs between compounds; nearly all actives have a fitted effect of over 45% in size. The method, boiled down: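 Here the cytotoxicity of library compounds is measured in SBE-bla HEK 293T cells treated for 5 hr, using CellTiter-Glo added to wells already read for the beta-lactamase reporter.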
Assay [8] is described as follows: qHTS assay to identify small molecule agonists of the TGF-beta/Smad signaling pathway (AID 1346859; active = well fitted activation curve with a large enough effect in the signal ratio in the repeat runs, not every such curve was filed as active; the % refers to the signal ratio; also: series mostly up to about 77 µM). The gist of the method:
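Smad-responsive beta-lactamase reporter cells (HEK 293T) received compounds from DMSO stocks after overnight attachment, were incubated 5 hr, then treated 2 hr with FRET substrate before dual-emission fluorescence measurement (405 nm excitation).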

The target in assay [9] is Thyrotropin-releasing hormone receptor (Homo sapiens) (UniProt P34981). Put plainly: qHTS assay to identify small molecule antagonists of the thyrotropin-releasing hormone receptor (TRHR) signaling pathway (AID 1346877; active = well fitted inhibition curve with a large enough effect in the repeat runs, not every such curve was filed as active; also: series mostly up to about 51 µM). The method, boiled down:
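Following an 18 h incubation at 37 °C and a 2 h calcium dye load, TRHR-HEK293 cells were exposed to compound (5 min, room temperature) and challenged with TRH, 1 nM final.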

The target in assay [10] is Progesterone receptor (Homo sapiens) (UniProt P06401). Put plainly: qHTS assay to identify small molecule agonists of the progesterone receptor (PR) signaling pathway (AID 1346784; calls by dose curve; also: nearly all actives have a fitted effect of over 30% in size; also: potency is read from the fitted curve at half-maximal effect). The method, boiled down: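 Agonist mode, quantitative HTS format in a HEK 293T line expressing a UAS-controlled beta-lactamase reporter; 16 hr compound exposure at 37C in 2% charcoal-stripped FBS, then LiveBLAzer B/G FRET fluorescence.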

Unmarked numbers belong to inactive results. Results filed as inconclusive are left out. Activity calls are given as the source filed them. Unless noted, calls follow the shape of the dose curve; as a rule, active = well fitted curve in the direction sought with a large enough effect in the repeat runs; inconclusive = weak or mixed curves; inactive = no such curve, though single readings can be large; an effect the other way counts as inactive or inconclusive.
% is scaled to controls: 0 for no effect and ±100 for the full control effect.

Chain of Thyrotropin receptor (Homo sapiens) (P16473 whole entry, looked up): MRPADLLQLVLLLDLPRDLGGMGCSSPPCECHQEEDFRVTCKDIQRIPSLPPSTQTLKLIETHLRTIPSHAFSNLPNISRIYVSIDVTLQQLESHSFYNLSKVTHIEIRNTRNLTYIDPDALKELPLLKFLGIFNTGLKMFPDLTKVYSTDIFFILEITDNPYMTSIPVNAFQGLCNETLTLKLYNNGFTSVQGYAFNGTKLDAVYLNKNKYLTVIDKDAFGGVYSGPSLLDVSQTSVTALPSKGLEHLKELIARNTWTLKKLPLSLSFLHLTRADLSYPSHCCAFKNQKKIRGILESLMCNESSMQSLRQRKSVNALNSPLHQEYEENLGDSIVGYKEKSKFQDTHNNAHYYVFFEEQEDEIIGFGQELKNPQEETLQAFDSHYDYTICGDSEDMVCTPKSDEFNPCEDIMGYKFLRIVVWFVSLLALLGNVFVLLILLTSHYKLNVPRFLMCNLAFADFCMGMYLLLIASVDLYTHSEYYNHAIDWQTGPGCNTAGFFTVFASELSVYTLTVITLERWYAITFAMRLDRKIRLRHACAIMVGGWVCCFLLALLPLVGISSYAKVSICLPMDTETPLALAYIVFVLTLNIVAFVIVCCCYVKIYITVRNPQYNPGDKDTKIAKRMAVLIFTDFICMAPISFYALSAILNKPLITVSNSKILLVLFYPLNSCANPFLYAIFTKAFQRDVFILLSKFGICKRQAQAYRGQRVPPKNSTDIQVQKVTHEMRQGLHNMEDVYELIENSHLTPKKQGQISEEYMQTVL
Chain of Progesterone receptor (Homo sapiens) (P06401 whole entry, looked up): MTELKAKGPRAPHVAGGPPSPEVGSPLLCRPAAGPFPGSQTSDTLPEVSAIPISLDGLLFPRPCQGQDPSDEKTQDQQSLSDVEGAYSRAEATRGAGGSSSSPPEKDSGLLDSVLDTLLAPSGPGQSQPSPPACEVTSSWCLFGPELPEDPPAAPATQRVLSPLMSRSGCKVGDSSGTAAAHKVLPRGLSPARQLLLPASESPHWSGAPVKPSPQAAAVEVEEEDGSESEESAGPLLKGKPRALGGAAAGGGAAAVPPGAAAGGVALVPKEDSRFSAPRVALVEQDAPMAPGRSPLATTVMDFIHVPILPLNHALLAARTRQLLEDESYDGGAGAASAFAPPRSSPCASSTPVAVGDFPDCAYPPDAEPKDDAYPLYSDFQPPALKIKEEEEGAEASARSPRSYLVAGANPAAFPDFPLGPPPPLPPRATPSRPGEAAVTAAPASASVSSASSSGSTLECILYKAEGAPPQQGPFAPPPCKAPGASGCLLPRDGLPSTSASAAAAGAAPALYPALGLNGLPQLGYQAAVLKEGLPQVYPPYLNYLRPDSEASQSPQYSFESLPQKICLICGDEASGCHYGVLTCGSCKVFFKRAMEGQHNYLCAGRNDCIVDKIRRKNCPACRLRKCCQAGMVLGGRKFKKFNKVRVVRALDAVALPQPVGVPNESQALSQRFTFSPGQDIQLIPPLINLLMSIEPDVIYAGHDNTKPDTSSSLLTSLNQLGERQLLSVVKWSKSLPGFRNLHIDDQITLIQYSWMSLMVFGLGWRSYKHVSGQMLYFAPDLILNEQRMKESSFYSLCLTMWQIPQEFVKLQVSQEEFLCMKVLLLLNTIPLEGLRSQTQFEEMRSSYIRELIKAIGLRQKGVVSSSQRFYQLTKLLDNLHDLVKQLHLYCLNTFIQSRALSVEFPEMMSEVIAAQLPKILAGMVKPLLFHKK
Chain of Thyrotropin-releasing hormone receptor (Homo sapiens) (P34981 whole entry, looked up): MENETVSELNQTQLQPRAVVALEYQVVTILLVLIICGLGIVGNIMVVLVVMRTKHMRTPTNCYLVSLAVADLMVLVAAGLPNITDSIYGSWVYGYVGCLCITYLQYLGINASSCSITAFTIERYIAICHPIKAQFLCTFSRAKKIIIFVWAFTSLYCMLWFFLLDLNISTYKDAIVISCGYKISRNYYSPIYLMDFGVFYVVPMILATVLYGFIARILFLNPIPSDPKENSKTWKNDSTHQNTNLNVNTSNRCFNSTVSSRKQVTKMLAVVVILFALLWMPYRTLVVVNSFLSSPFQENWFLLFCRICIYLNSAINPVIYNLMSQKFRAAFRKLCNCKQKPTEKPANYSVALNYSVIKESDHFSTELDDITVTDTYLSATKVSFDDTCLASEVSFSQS

As for `NC/C=C/C(=O)O`, the Potency entry in assay [1], in [2], in [3], in assay [4] and in assay [5] was “inactive” in each case. Further, the result in [6] and in assay [7] was inactive.
Consider `CCCCC(=O)O[C@]1(C(=O)CO)[C@H](C)C[C@H]2[C@@H]3CCC4=CC(=O)C=C[C@]4(C)[C@@]3(F)[C@@H](O)C[C@@]21C`, for which the Potency entry in assay [1], in assay [2], in assay [3] and in assay [4] was “inactive” throughout. Also, the compound was called inactive in assay [6], in [7] and in assay [8].
`COc1ccccc1OCC(O)COC(N)=O` (configuration not stated): the Potency entry in [1], in [2], in assay [3], in assay [4] and in assay [5] was “inactive” in each case. The outcome in assay [6], in assay [7], in [8] and in assay [9] was inactive.
In the case of `ICCc1ccccc1`, the Potency result in [1] and in assay [2] was “inactive” each time. Also, the Potency in [3], in assay [4] and in assay [5] was 59.9 µM (active) throughout. Also, the call in [6], in [7] and in [9] was inactive.
Regarding `FC(F)(F)C(Cl)(Cl)Cl`, the Potency result in [1], in assay [2], in assay [3] and in assay [5] was “inactive” throughout. The call in assay [6], in assay [7], in [8] and in assay [9] was inactive.
In the case of `CCCCN1C[C@H](O)[C@@H](O)[C@H](O)[C@H]1CO`, the Potency result in assay [1], in [2], in [3], in assay [4] and in [5] was “inactive” each time. The compound was called inactive in assay [6] and in assay [7].
Consider `CC(C)C[C@H](NC(=O)OCC1c2ccccc2-c2ccccc21)C(=O)O`, for which the Potency entry in assay [1], in assay [2], in [4] and in [5] was “inactive” throughout. Further, the result in assay [6] and in [7] was inactive.
In the case of `C/C(=N\O)[C@@H](C)NCC(C)(C)CN[C@H](C)/C(C)=N/O`, the Potency entry in assay [1], in assay [2], in assay [3] and in [5] was “inactive” each time. The call in assay [6], in assay [7], in assay [8] and in [9] was inactive.
With `O=C1Nc2ccc([N+](=O)[O-])cc2C1=O`, the Potency result in assay [1], in assay [10], in assay [3], in assay [4] and in assay [5] was “inactive” each time. The outcome in assay [7] and in [8] was inactive.
Take `Cc1cccc(C)c1NC(=O)CN1CCCCCC1`: the Potency entry in [1], in assay [2], in [4] and in [5] was “inactive” in each case. Moreover, the outcome in assay [6], in [7] and in [8] was inactive.
With `Cc1ccc(C(C)C)cc1O`, the Potency entry in assay [2], in assay [10], in assay [3], in [4] and in assay [5] was “inactive” each time. Besides, the result in assay [6], in assay [7] and in assay [8] was inactive.
`Clc1cccc(-c2cc(Cl)cc(Cl)c2)c1`: the Potency in [1] was 52.5 µM (active). Besides, the Potency result in assay [2] and in assay [4] was “inactive” throughout. For the same compound, the compound was called inactive in [6], in assay [7], in assay [8] and in assay [9].
For the compound `O=C(CC(=O)C(F)(F)F)c1ccccc1`, the Potency result in assay [2], in assay [3], in [4] and in assay [5] was “inactive” throughout. Further, in [10], the Potency was 8.76 µM (active). The outcome in [6], in assay [7] and in [8] was inactive.
In the case of `CCN(O)CC`, the Potency entry in assay [2], in assay [10], in assay [3], in assay [4] and in assay [5] was “inactive” in each case. The outcome in assay [6], in assay [7] and in [8] was inactive.
Take `CN(CCCN1c2ccccc2CCc2ccccc21)CC(=O)c1ccc(Cl)cc1`: the Potency entry in [1], in assay [2], in [4] and in assay [5] was “inactive” each time. The result in assay [6], in assay [7], in [8] and in assay [9] was inactive.
As for `CC(C)(C)c1ccc(OC(=O)c2ccccc2O)cc1`, the Potency result in assay [2], in assay [10], in assay [3], in assay [4] and in assay [5] was “inactive” each time. In addition, the call in [6] and in assay [7] was inactive.
Turning to `O=C(O)c1ccccc1Nc1cc(Cl)ccc1C(=O)O`, the activity change, negative = inhibition in [1] was 2.68% [at 19 µM]. Also, the activity change, negative = cytotoxicity in assay [2] is -2.8% [at 19 µM]; in [7], 9.07% [at 15.8 µM]. In assay [4], the Potency was 13 µM (active). Moreover, the viability change, negative = cytotoxic in assay [6] is 0.61% [at 15.8 µM]. In addition, the activation in assay [8] is -1.11% [at 15.8 µM]. The activity, negative = inhibition in [9] was 1.01% [at 10.5 µM].
For `CCOc1ccccc1N`, the Potency entry in [1], in [10], in assay [3] and in [4] was “inactive” in each case. Further, the compound was called inactive in assay [6], in assay [7] and in [8].
Turning to `CC(C)C1=CC2=CC[C@@H]3[C@](C)(CCC[C@@]3(C)C(=O)O)[C@H]2CC1`, the Potency entry in [2], in [10], in assay [3], in [4] and in assay [5] was “inactive” each time. In addition, the compound was called inactive in assay [6], in assay [7], in assay [8] and in [9].
`CCOC(=O)COc1ccc2c(c1)CC(NCC(O)c1cccc(Cl)c1)CC2` (configuration not stated): the Potency entry in assay [1], in assay [10], in assay [3], in assay [4] and in [5] was “inactive” each time. In addition, the result in assay [6], in assay [8] and in assay [9] was inactive.
For the compound `CN1CCN(C2=Nc3ccccc3Oc3ccc(Cl)cc32)CC1`, the Potency result in assay [2], in assay [10], in assay [4] and in assay [5] was “inactive” each time. In assay [3], the Potency is 26.6 µM (active). Moreover, the compound was classed as inactive in assay [6] and in assay [7].
For `COc1nc(C)nc(NC(=O)NS(=O)(=O)c2ccccc2OCCCl)n1`, the Potency result in [2], in assay [10], in assay [3], in assay [4] and in [5] was “inactive” each time. The outcome in [6], in assay [7], in assay [8] and in assay [9] was inactive.
As for `CC(C)NCC(O)COc1ccc(CCOCC2CC2)cc1` (configuration not stated), the Potency entry in assay [2], in assay [10], in assay [3], in assay [4] and in [5] was “inactive” each time. Further, the compound was classed as inactive in [6], in [7] and in [8].
For the compound `CC1CN(c2ccccc2)NC1=O` (configuration not stated), the Potency entry in [1], in assay [2], in assay [4] and in assay [5] was “inactive” throughout. Also, the call in [7], in [8] and in [9] was inactive.
On to `Cc1cc(S(=O)(=O)O)c(N)cc1Cl`, for which the Potency result in assay [2], in assay [10], in assay [3], in assay [4] and in assay [5] was “inactive” throughout. In addition, the call in [6], in assay [7], in assay [8] and in assay [9] was inactive.
`COc1ccc(Nc2ccc(OC)cc2)cc1`: the Potency entry in assay [1], in assay [10] and in assay [5] was “inactive” in each case. For the same compound, the result in [6], in assay [8] and in assay [9] was inactive.
